A number with no mark means an inactive call.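 Rule for the calls: active = AUC reduced over 20% with Padj below 0.05 in at least 2 of 3 replicates; inactive = otherwise.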
How the values were obtained:
Assay in all cases: growth AUC relative to DMSO control (median of replicates) (fraction); higher = more growth (less inhibition), active = hit call of the paper
Details in all cases: 20 µM; 24 h
[1] = system: Coprococcus comes
Procedure, shortened: (§1)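 OD600 was recorded every hour for 24 h in anaerobic monocultures of gut bacteria kept at 37 °C in mGAM, seeded at OD600 0.05 and given 20 µM compound in 1% DMSO. The area under each growth curve was scaled to the plate median of solvent-only wells, or to row and column medians for the industrial chemical plate. Before this step, the minimum OD was set to 0. Reported values are medians of three biological replicates run on separate days.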

[2] = system: Escherichia coli ED1a
Procedure, shortened: as §1

[3] = system: Escherichia coli IAI1
Procedure, shortened: as §1

[4] = system: Eubacterium rectale
Procedure, shortened: as §1

[5] = system: Fusobacterium nucleatum subsp. animalis
Procedure, shortened: as §1

[6] = system: Lactobacillus gasseri
Procedure, shortened: as §1

[7] = system: Lactobacillus paracasei
Procedure, shortened: as §1

[8] = system: Odoribacter splanchnicus
Procedure, shortened: as §1

[9] = system: Parabacteroides distasonis
Procedure, shortened: as §1

[10] = system: Parabacteroides merdae
Procedure, shortened: as §1

| SMILES | growth AUC [1] | growth AUC [2] | growth AUC [3] | growth AUC [4] | growth AUC [5] | growth AUC [6] | growth AUC [7] | growth AUC [8] | growth AUC [9] | growth AUC [10] |
| --- | --- | --- | --- | --- | --- | --- | --- | --- | --- | --- |
| CC1(C)[C@H](/C=C(\Cl)C(F)(F)F)[C@@H]1C(=O)O[C@@H](C#N)c1cccc(Oc2ccccc2)c1 | 0.959 | 1 | 0.992 | 0.961 | 0.953 | 0.853 | 0.996 | 1 | 0.985 | 0.957 |
| CCOP(=S)(OCC)Oc1cnccn1 | 0.984 | 0.988 | 0.963 | 0.813 | 1.01 | 0.993 | 1.01 | 1.04 | 1 | 1.01 |
| COc1nc(NC(C)C)nc(NC(C)C)n1 | 1.01 | 1.01 | 1.02 | 0.97 | 0.885 | 0.984 | 1.01 | 1.03 | 1.03 | 1.02 |
| CN(C)C(=O)Nc1ccc(Cl)cc1 | 0.985 | 1.01 | 0.97 | 0.996 | 1.02 | 1.05 | 1.03 | 0.963 | 0.938 | 1 |
| C=CC1(C)OC(=O)N(c2cc(Cl)cc(Cl)c2)C1=O (stereo not given) | 0.982 | 0.979 | 0.967 | 0.956 | 0.991 | 1.1 | 0.878 | 0.982 | 0.98 | 0.982 |
| O=[N+]([O-])c1c(Cl)c(Cl)cc(Cl)c1Cl | 1.01 | 0.99 | 1.02 | 0.954 | 0.983 | 1.14 | 0.927 | 1.02 | 0.986 | 1.01 |
| CCOP(=O)(Sc1ccccc1)Sc1ccccc1 | 1.02 | 0.995 | 0.982 | 1.13 | 1.08 | 0.957 | 0.953 | 0.965 | 0.649 (active) | 0.934 |
| C#CCN1CC(=O)N(COC(=O)C2C(C=C(C)C)C2(C)C)C1=O (mixture of isomers) | 0.982 | 0.991 | 0.968 | 0.805 | 0.945 | 0.994 | 0.997 | 0.958 | 0.996 | 0.927 |
| Cc1cccc(C)c1N | 1.02 | 0.978 | 0.985 | 0.997 | 0.927 | 1.02 | 0.936 | 1.03 | 1.01 | 0.999 |
| CCC(CC)Nc1c([N+](=O)[O-])cc(C)c(C)c1[N+](=O)[O-] | 0.982 | 0.987 | 0.947 | 0.979 | 0.93 | 0.858 | 0.935 | 1.11 | 0.974 | 0.942 |
| CC(C)C(C(=O)OC(C#N)c1cccc(Oc2ccccc2)c1)c1ccc(OC(F)F)cc1 (stereo not given) | 1.02 | 0.998 | 0.979 | 0.848 | 0.968 | 1.01 | 1.02 | 1.07 | 0.983 | 0.971 |
| CCOP(=S)(OCC)Oc1cc(-c2ccccc2)on1 | 1.03 | 0.993 | 0.993 | 1.05 | 0.973 | 0.886 | 0.964 | 1.01 | 0.854 | 1 |
| CNC(=O)CSP(=O)(OC)OC | 1.04 | 1.01 | 1.03 | 1.01 | 1.04 | 1.06 | 1.05 | 1.05 | 1.02 | 1.01 |
| Cc1cc(Cl)ccc1O | 0.989 | 1 | 1.02 | 1.02 | 1.07 | 0.979 | 0.873 | 1.07 | 1.02 | 1.04 |
| CC1(C)C(C=C(Cl)Cl)C1C(=O)OC(C#N)c1cccc(Oc2ccccc2)c1 (mixture of isomers) | 1 | 1.01 | 0.987 | 1.02 | 1.04 | 0.865 | 1.02 | 1.03 | 0.982 | 0.984 |
| O=C(O)CCCOc1ccc(Cl)cc1Cl | 1.05 | 0.984 | 0.981 | 1.18 | 0.933 | 1.01 | 1 | 1.11 | 0.919 | 0.979 |
| CCC(C)n1c(=O)[nH]c(C)c(Br)c1=O (stereo not given) | 1.02 | 0.979 | 0.94 | 1.07 | 1.01 | 0.869 | 1.03 | 0.461 | 0.926 | 0.891 |
| COP(=S)(OC)Oc1ccc(S(N)(=O)=O)cc1 | 1.01 | 0.976 | 0.999 | 0.901 | 0.998 | 1.06 | 1.05 | 1 | 0.992 | 1.01 |
| CC(=O)O.CC(=O)O.CC(=O)O.NC(N)=NCCCCCCCCNCCCCCCCCN=C(N)N | 0.0653 (active) | 0.966 | 0.822 | 0.0201 (active) | 0.729 | 0.89 | 0.834 | 0.0272 (active) | 0.213 (active) | 0.025 (active) |
| CCOP(=O)(OCC)O/C(=C\Cl)c1ccc(Cl)cc1Cl | 0.994 | 0.984 | 1.01 | 0.899 | 0.987 | 1.06 | 1.02 | 0.972 | 0.725 (active) | 0.945 |
| CS(=O)(=O)c1ccc(C(=O)C2C(=O)CCCC2=O)c([N+](=O)[O-])c1 | 0.966 | 1 | 0.985 | 0.882 | 0.97 | 1.04 | 1.02 | 0.736 | 0.998 | 0.948 |
| N#Cc1c(Cl)cccc1Cl | 0.994 | 0.999 | 1.03 | 0.936 | 1.04 | 1.17 | 0.884 | 1.01 | 1.04 | 1.01 |
| COP(=O)(OC)O/C(=C/Br)c1ccc(Cl)cc1Cl | 1.01 | 0.981 | 1 | 1 | 1.07 | 0.885 | 1.01 | 1.03 | 0.883 | 0.963 |
| COC(=O)c1ccccc1S(=O)(=O)NC(=O)N(C)c1nc(C)nc(OC)n1 | 1.01 | 0.982 | 0.978 | 0.968 | 1 | 1.06 | 0.992 | 1.01 | 0.98 | 1 |
| Oc1c(Br)cc(Br)cc1Br | 1.01 | 0.945 | 0.845 | 1 | 1.03 | 1.13 | 0.919 | 0.748 | 0.934 | 0.991 |
| O=[N+]([O-])c1cc(Cl)ccc1Cl | 0.935 | 0.983 | 0.979 | 1.04 | 1.04 | 0.872 | 1.05 | 1.04 | 1.01 | 0.987 |

Source: the supplement of paper PMC12669032
